Experimental data published in the supplement of paper PMC9399229.
Where a name gives a salt, the structure may show the parent alone. The full ranking holds about 1,900 compounds; the median of “relative cell viability (CellTiter-Glo), compound plus cabozantinib, relative to the cabozantinib arm (arm median 1.05; reference not stated)” is about 1.1, and the lowest 2% start at about 0.15. The sample as a whole holds a higher share of the lowest values than the screen did.

Test system: Hep3B
Test: relative cell viability (CellTiter-Glo), compound plus cabozantinib, relative to the cabozantinib arm (arm median 1.05; reference not stated) (fraction); higher = more viable cells (less growth inhibition)
Conditions: cabozantinib 2 µM; 4 days

First: O=C(O)CC1CC(c2ccccc2)=NO1 (configuration not stated)
Second: O=C(O)c1ccccc1 [Benzoic Acid]
The relative cell viability of the first is lower: 1.1 for the first, 1.12 for the second.

Going from `CC(C(O)c1ccc(O)cc1)N1CCC(Cc2ccccc2)CC1` (configuration not stated) [Ifenprodil Tartrate] to `CC(C)[C@H](C(=O)Nc1ccc(C(=O)NO)cc1)c1ccccc1`, the relative cell viability falls from 1.13 to 0.142.

Going from `CS(=O)(=O)CCNCc1ccc(-c2ccc3ncnc(Nc4ccc(OCc5cccc(F)c5)c(Cl)c4)c3c2)o1` [Lapatinib] to `Cc1cc(F)c(Nc2ncnc3cc(OCc4ccccc4)ccc23)cc1O`, the relative cell viability rises from 0.971 to 1.05.

First: CS(=O)(=O)CCNCc1ccc(-c2ccc3ncnc(Nc4ccc(OCc5cccc(F)c5)c(Cl)c4)c3c2)o1
Second: CNCc1ccc(C)c(NC(=O)c2ccc(Nc3nc(-c4ccccc4)c4ccccc4n3)cc2)c1
The relative cell viability of the first is higher: 1.03 for the first, 0.858 for the second.

Compared with `COC(=O)c1ccc2c(c1)NC(=O)/C2=C(\Nc1ccc(N(C)C(=O)CN2CCN(C)CC2)cc1)c1ccccc1` [Nintedanib (BIBF 1120)], `CN(C)Cc1cccc(N/C(=C2\C(=O)Nc3cc(C(N)=O)ccc32)c2ccccc2)c1` is higher in relative cell viability: 0.806 for the first, 0.924 for the second.

Compared with `CCS(=O)(=O)Nc1ccc2c(c1)/C(=C(/Nc1ccc(CN3CCCCC3)cc1)c1ccccc1)C(=O)N2` [Hesperadin], `Cc1c(-c2ccc(O)cc2)n(Cc2ccc(OCCN3CCCCCC3)cc2)c2ccc(O)cc12` [Bazedoxifene HCl] is higher in relative cell viability: 0.123 for the first, 0.867 for the second.

Compared with `O=C1NCC2(CCN(CCc3ccccc3)CC2)O1` [Fenspiride HCl], `CC(C)[C@H]1CC[C@H](C(=O)N[C@H](Cc2ccccc2)C(=O)O)CC1` [Nateglinide] is lower in relative cell viability: 1.16 for the first, 1.13 for the second.

First: CC(=O)Nc1ccc(C(=O)Nc2ccccc2N)cc1 [CI994 (Tacedinaline)]
Second: CCCCN(Cc1ccc(C(=O)NO)cc1)C(=O)Nc1ccccc1 [Nexturastat A]
The relative cell viability of the first is higher: 1.14 for the first, 0.953 for the second.

Going from `CC(C(=O)O)c1ccc2c(c1)Cc1cccnc1O2` (configuration not stated) [Pranoprofen] to `CC(C(=O)O)c1ccc2c(c1)CC(=O)c1ccccc1S2` (configuration not stated) [Zaltoprofen], the relative cell viability rises from 1 to 1.17.

Compared with `CCOc1cc(N2CCC(O)CC2)ccc1Nc1ncc2c(n1)N(C)c1ccccc1C(=O)N2C`, `CCOc1cc(C(=O)N2CCC(N3CCN(C)CC3)CC2)ccc1Nc1ncc2c(n1)N(C1CCCC1)c1ccccc1C(=O)N2C` is lower in relative cell viability: 1.09 for the first, 0.703 for the second.

First: COc1cc(N2CCC(N)CC2)ccc1Nc1ncc(Cl)c(-c2c[nH]c3ccccc23)n1
Second: CNC(=O)c1ccccc1Nc1nc(Nc2ccc(N3CCOCC3)cc2OC)ncc1Cl
The relative cell viability of the first is lower: 0.119 for the first, 0.155 for the second.

First: CC/C(=C(/CC)c1ccc(O)cc1)c1ccc(O)cc1 [Diethylstilbestrol]
Second: CC[C@H](c1ccc(O)cc1)[C@@H](CC)c1ccc(O)cc1 [Hexestrol]
The relative cell viability of the first is higher: 1.21 for the first, 1.19 for the second.

Compared with `CCCCNc1ncc(C(=O)NCc2ccc(-n3ccnc3)cc2)c(NC2CCC(O)CC2)n1` (configuration not stated), `CN1CCN(CCCNc2ncc(Cl)c(-c3cc4c(C(=O)NC5CC5)cccc4s3)n2)CC1` is higher in relative cell viability: 0.996 for the first, 1.1 for the second.

First: Cc1cc(C#N)cc(C)c1Oc1nc(Nc2ccc(C#N)cc2)nc(N)c1Br [Etravirine (TMC125)]
Second: CSc1cccc(Nc2ncc3cc(-c4c(Cl)cccc4Cl)c(=O)n(C)c3n2)c1
The relative cell viability of the first is higher: 1.23 for the first, 0.748 for the second.

First: COc1cc(-c2cc(-c3ccc(N4CCNCC4)cc3)cnc2C)cc(OC)c1OC
Second: c1cc(-c2cnn3cc(-c4ccc(N5CCNCC5)cc4)cnc23)c2cccnc2c1
The relative cell viability of the first is higher: 1.01 for the first, 0.148 for the second.

Compared with `COc1ccc(-c2cnc3c(-c4cccc5ncccc45)cnn3c2)cc1`, `Cc1cccc(-c2[nH]c(CNc3ccccc3F)nc2-c2ccc3ncnn3c2)n1` is higher in relative cell viability: 1.08 for the first, 1.1 for the second.

Compared with `CS(=O)(=O)N1CCc2c(-c3cnc(N)nc3)nc(N3CCOCC3)nc21`, `CNC(=O)c1ccccc1Nc1cc(Nc2ccc(N3CCOCC3)cc2OC)ncc1C(F)(F)F` is higher in relative cell viability: 0.228 for the first, 1.05 for the second.

Going from `CCCCCCCCCCCC[N+](C)(C)CCOc1ccccc1` [Domiphen Bromide] to `CN(C)CCOc1ccc(/C(=C(/CCCl)c2ccccc2)c2ccccc2)cc1` [Toremifene Citrate], the relative cell viability rises from 1.02 to 1.06.

Going from `Cc1[nH]c2ccccc2c1CCNC(=O)c1cccs1` to `Cc1[nH]c2ccccc2c1CCNCc1ccc(/C=C/C(=O)NO)cc1` [Panobinostat (LBH589)], the relative cell viability falls from 1.18 to 0.108.

Compared with `Cc1ccc([N+](=O)[O-])cc1S(=O)(=O)N(C)/N=C/c1cnc2ccc(Br)cn12`, `Cc1ccc(S(=O)(=O)n2c(N)nc3ccccc32)cc1` [ML130 (Nodinitib-1)] is higher in relative cell viability: 0.113 for the first, 1.2 for the second.

Compared with `CCN(CC)C(=S)SSC(=S)N(CC)CC` [Disulfiram], `CCOCC(O)COc1ccc(NC(=O)CC[S+](C)C)cc1` (configuration not stated) [Suplatast Tosylate] is higher in relative cell viability: 0.0898 for the first, 1 for the second.

Compared with `Oc1ncnc2[nH]ncc12` [Allopurinol], `Nc1nc(O)c2ncn(CCC(CO)CO)c2n1` [Penciclovir] is higher in relative cell viability: 0.992 for the first, 1.08 for the second.

Going from `CC(C)(C)c1nc(-c2cccc(NS(=O)(=O)c3c(F)cccc3F)c2F)c(-c2ccnc(N)n2)s1` to `Nc1nc(N)c2nc(-c3cccc(O)c3)c(-c3cccc(O)c3)nc2n1`, the relative cell viability falls from 0.993 to 0.944.

Compared with `CC(C)N(CCCNC(=O)Nc1ccc(C(C)(C)C)cc1)C[C@H]1O[C@@H](n2ccc3c(N)ncnc32)[C@H](O)[C@@H]1O`, `CC1(C)CNc2cc(NC(=O)c3cccnc3NCc3ccncc3)ccc21` [Motesanib Diphosphate (AMG-706)] is higher in relative cell viability: 1.07 for the first, 1.09 for the second.

Going from `O=C1c2c(O)cc(O)cc2O[C@H](c2cc(O)c(O)c(O)c2)[C@H]1O` [Dihydromyricetin] to `C[C@H]1CO[C@@H]2Cn3cc(C(=O)NCc4ccc(F)cc4F)c(=O)c(O)c3C(=O)N12`, the relative cell viability rises from 0.985 to 1.1.

Going from `CC(C)[C@H](O)C(=O)N[C@@H](C)C(=O)N[C@@H]1C(=O)N(C)CCc2ccccc21` to `CC(C)C[C@H](NC(=O)[C@H](Cc1ccccc1)NC(=O)c1cnccn1)B(O)O` [Bortezomib (PS-341)], the relative cell viability falls from 1.01 to 0.396.

First: CCN(c1cc(-c2ccc(CN3CCOCC3)cc2)cc(C(=O)NCc2c(C)cc(C)[nH]c2=O)c1C)C1CCOCC1
Second: CCc1c(C(=O)NCCc2ccc(N3CCCCC3)cc2)[nH]c2ccc(Cl)cc12
The relative cell viability of the first is lower: 0.911 for the first, 0.997 for the second.

First: CCNC(=O)CCC/C=C\C[C@@H]1[C@@H](/C=C/[C@@H](O)CCc2ccccc2)[C@H](O)C[C@@H]1O [Bimatoprost]
Second: O=C(O)CCNC(=O)c1ccccc1 [Betamipron]
The relative cell viability of the first is higher: 1.16 for the first, 0.99 for the second.

Going from `Cc1noc(NS(=O)(=O)c2ccc(N)cc2)c1C` [Sulfisoxazole] to `Cc1ccc2c(=O)c3cccc(CC(=O)O)c3oc2c1C` [DMXAA (Vadimezan)], the relative cell viability rises from 1.01 to 1.17.

Going from `CCOc1nc2cccc(C(=O)OCc3oc(=O)oc3C)c2n1Cc1ccc(-c2ccccc2-c2noc(=O)[nH]2)cc1` [Azilsartan Medoxomil] to `COc1nc(-c2ccc3c(c2)OCO3)n(-c2ccc(NC(=O)CSc3ccccc3)cc2)n1` [SecinH3], the relative cell viability rises from 1.22 to 1.24.

First: O=C(Nc1ncc(SCCN2CCCC2)s1)[C@]1(c2ccc(S(=O)(=O)C3CC3)cc2)C[C@H]1C1CCCCC1
Second: O=C(c1cccc(Cl)c1F)N1CCN(Cc2cccc(Nc3nccs3)n2)CC1
The relative cell viability of the first is lower: 0.963 for the first, 1.06 for the second.

Compared with `CC(C=CC1(O)C(C)=CC(=O)CC1(C)C)=CC(=O)O` (configuration not stated) [Abscisic Acid (Dormin)], `CC(C=CC(=O)NO)=CC(C)C(=O)c1ccc(N(C)C)cc1` (configuration not stated) [Trichostatin A (TSA)] is lower in relative cell viability: 1.08 for the first, 0.165 for the second.

First: O=c1c2ccccc2oc2ccccc12 [Xanthone]
Second: O=C(Nc1ccccc1)c1ccccc1O [Salicylanilide]
The relative cell viability of the first is lower: 1.08 for the first, 1.1 for the second.

First: O=NO [Sodium Nitrite]
Second: C[C@@H]1CC(=O)NN=C1c1ccc(NN=C(C#N)C#N)cc1 [Levosimendan]
The relative cell viability of the first is lower: 1.09 for the first, 1.15 for the second.

Going from `CC(C)(C#N)c1cc(Cn2cncn2)cc(C(C)(C)C#N)c1` [Anastrozole] to `O=C(Nc1cc(C(F)(F)F)cc(C(F)(F)F)c1)c1cc(Cl)ccc1O`, the relative cell viability falls from 1.1 to 0.122.

First: C/C(O)=C(\C#N)C(=O)Nc1ccc(C(F)(F)F)cc1 [Teriflunomide]
Second: CC(ONC(=O)c1cc(C(F)(F)F)cc(C(F)(F)F)c1)C(=O)Nc1ccc(Cl)cc1 (configuration not stated)
The relative cell viability of the first is lower: 0.922 for the first, 1.15 for the second.

First: OCC(CO)N[C@H]1C[C@](O)(CO)[C@@H](O)[C@H](O)[C@H]1O [Voglibose]
Second: C[C@H](CCC(=O)O)[C@H]1CC[C@H]2[C@@H]3C[C@H](O)[C@@H]4C[C@H](O)CC[C@]4(C)[C@H]3CC[C@]12C [Hyodeoxycholic acid (HDCA)]
The relative cell viability of the first is higher: 1.28 for the first, 1.11 for the second.

Compared with `O=C(O)Cc1cccc(OCCCN(Cc2cccc(C(F)(F)F)c2Cl)CC(c2ccccc2)c2ccccc2)c1`, `CC(C)N(CC[C@H](c1ccccc1)c1cc(CO)ccc1O)C(C)C` is lower in relative cell viability: 1.15 for the first, 1.1 for the second.

Compared with `CCOC(=O)c1ccc(N2NC(=O)C(=Cc3ccc([N+](=O)[O-])o3)C2=O)cc1`, `Cc1ccc(NC(=O)C2(c3ccc4c(c3)OC(F)(F)O4)CC2)nc1-c1cccc(C(=O)O)c1` [VX-809 (Lumacaftor)] is lower in relative cell viability: 1.02 for the first, 0.168 for the second.

Compared with `C=CC(=O)Nc1cccc(Nc2nc(Nc3ccc(NC4CN(CCF)C4)cc3OC)ncc2C(F)(F)F)c1`, `O=c1cc(CN2CCOCC2)occ1OCCCCCSc1ccnc2cc(C(F)(F)F)ccc12` is higher in relative cell viability: 0.885 for the first, 1.13 for the second.

First: Clc1ccc(NN=C(c2ccccc2)c2ccccn2)nc1
Second: O=C(Nc1cccc(Cl)c1)c1ccccn1
The relative cell viability of the first is lower: 0.087 for the first, 1.02 for the second.

Compared with `COC(=O)[C@H](CCSC)NC(=O)c1ccc(NC[C@@H](N)CS)cc1-c1ccccc1`, `CN(NC(=O)CC(=O)NN(C)C(=S)c1ccccc1)C(=S)c1ccccc1` [Elesclomol (STA-4783)] is lower in relative cell viability: 1.16 for the first, 0.00669 for the second.

First: NC1(Cc2ccc(Cl)cc2)CCN(c2ncnc3[nH]ccc23)CC1
Second: COc1ccc(C(=O)Nc2sc3c(c2C(N)=O)CCCC3)cc1OC
The relative cell viability of the first is lower: 0.989 for the first, 1.03 for the second.

`Cc1coc2c1C(=O)C(=O)c1c-2ccc2c1CCCC2(C)C` [Tanshinone IIA] showed a relative cell viability of 0.985.
